{"source": "the supplement of paper PMC7411054", "note": "Counter-ions that a name gives are not always drawn."}
{"tested_on": "A549-TP53BP1-CLTA", "assay": "lowest phenotypically active concentration; higher = less potent", "conditions": "treatment time: 24 h", "method_in_brief": "(§1)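 Cells from fifteen gene-edited reporter lines (A549, HepG2 and WPMY1) were treated for 24 h at 0.3, 1, 3 or 9 µM and imaged live, four wells per condition. Features were normalised per well to solvent control wells. A condition deviated if ≥3 of 4 wells passed the 95th percentile of control Euclidean distances and was reproducible if its median replicate Pearson correlation beat the 95th percentile of non-replicates; phenotypic activity needed both.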", "units": {"lowest phenotypically active concentration": "µM"}}
{"smiles": "COc1cc2c(c(OC)c1OC)-c1ccc(O)c(=O)cc1[C@@H](N)CC2", "note": "[Trimethylcolchicinic acid]", "lowest phenotypically active concentration": 9}
{"smiles": "C[C@@]1(CO)[C@H](O)CC[C@@]2(C)[C@H]1CC[C@H]1C[C@@H]3C[C@@]12CC[C@]3(O)CO", "note": "[Aphidicolin]", "lowest phenotypically active concentration": "≤ 0.3"}
{"smiles": "COC(=O)[C@@]1(O)C[C@H]2O[C@]1(C)n1c3ccccc3c3c4c(c5c6ccccc6n2c5c31)C(=O)NC4", "lowest phenotypically active concentration": "≤ 0.3"}
{"smiles": "COc1ccc(N(C(=O)Oc2c(C)cccc2C)c2ccnc(Nc3ccc(N4CCN(C)CC4)cc3)n2)c(OC)c1", "lowest phenotypically active concentration": 3}
{"smiles": "COc1ccc2c(c[n+](C)c3c4cc5c(cc4ccc23)OCO5)c1OC", "note": "[Chelerythrine chloride]", "lowest phenotypically active concentration": 9}
{"smiles": "CC[C@@H]1C=CC=CC[C@H](C)[C@@H](O)[C@](C)(O)C(=O)[C@H](C)[C@@H](O)[C@H](C)C(=O)[C@H](C)[C@@H](O)[C@H](C)C=CC(=O)O[C@H]2[C@@H](C)[C@@H](CC1)O[C@@]1(CC[C@@H](C)[C@@H](C[C@H](C)O)O1)[C@@H]2C", "note": "[Oligomycin A]", "lowest phenotypically active concentration": "≤ 0.3"}
{"smiles": "CC(C)[C@@]1(NC(=O)[C@@H]2C[C@@H]3c4cccc5[nH]cc(c45)C[C@H]3N(C)C2)O[C@@]2(O)[C@@H]3CCCN3C(=O)[C@H](Cc3ccccc3)N2C1=O", "note": "[Dihydroergocristine mesylate]", "lowest phenotypically active concentration": 9}
{"smiles": "C[C@]12CC[C@H]3[C@@H](CC[C@]4(O)C[C@@H](O)CC[C@]34C=O)[C@@]1(O)CC[C@@H]2C1=CC(=O)OC1", "note": "[Strophanthidin]", "lowest phenotypically active concentration": "≤ 0.3"}
{"smiles": "C=C1[C@@H](O)C2C=CC[C@H](C)C(=O)[C@](C)(O)C=C[C@@H](OC(C)=O)[C@]23C(=O)N[C@H](Cc2ccccc2)[C@@H]3[C@@H]1C", "note": "(stereo partly drawn) [Cytochalasin D]", "lowest phenotypically active concentration": "≤ 0.3"}
{"smiles": "COc1ccc(C[C@H]2NC[C@H](O)[C@H]2OC(C)=O)cc1", "note": "[Anisomycin]", "lowest phenotypically active concentration": "≤ 0.3"}
{"smiles": "C[C@@H]1CC[C@H]2[C@@H](C)C(=O)O[C@@H]3O[C@@]4(C)CC[C@@H]1[C@]32OO4", "note": "[Artemisinin]", "lowest phenotypically active concentration": 3}
{"smiles": "Cc1sc2c(c1C)C(c1ccc(Cl)cc1)=N[C@@H](CC(=O)OC(C)(C)C)c1nnc(C)n1-2", "lowest phenotypically active concentration": "≤ 0.3"}
{"smiles": "CN1C[C@H](C(=O)N[C@]2(C)O[C@@]3(O)[C@@H]4CCCN4C(=O)[C@H](Cc4ccccc4)N3C2=O)C[C@@H]2c3cccc4[nH]cc(c34)C[C@H]21.CN1C[C@H](C(=O)N[C@]2(C)O[C@@]3(O)[C@@H]4CCCN4C(=O)[C@H](Cc4ccccc4)N3C2=O)C[C@@H]2c3cccc4[nH]cc(c34)C[C@H]21", "note": "[dihydroergotamine]", "lowest phenotypically active concentration": 9}
{"smiles": "C[C@@]12C(=O)OC(=O)[C@]1(C)[C@H]1CC[C@@H]2O1", "note": "[Cantharidin]", "lowest phenotypically active concentration": 3}
{"smiles": "COc1cc2c(c(OC)c1OC)-c1ccc(OC)c(=O)cc1[C@@H](NC(C)=O)CC2", "note": "[colchicine]", "lowest phenotypically active concentration": "≤ 0.3"}
{"smiles": "N#CC(C#N)=NNc1cccc(Cl)c1", "lowest phenotypically active concentration": 9}
{"smiles": "CCN1CCN(C(=O)Cc2ccc(Nc3ncc(F)c(Nc4ccc(C(=O)Nc5ccccc5Cl)cc4)n3)cc2)CC1", "lowest phenotypically active concentration": 1}
{"smiles": "O=C(NCCN1CCC2(CC1)C(=O)NCN2c1cccc(F)c1)c1ccc(F)c(F)c1", "note": "[ML 298 hydrochloride]", "lowest phenotypically active concentration": 9}
{"smiles": "CC(C)(N)Cc1ccccc1", "note": "[phentermine]", "lowest phenotypically active concentration": 3}
{"smiles": "CCn1cnc2c(Nc3cccc(Cl)c3)nc(N[C@H]3CCCC[C@H]3N)nc21", "lowest phenotypically active concentration": 1}
{"smiles": "O=C(Nc1ccncc1)C(=O)c1cn(Cc2ccc(Cl)cc2)c2ccccc12", "note": "[Indibulin]", "lowest phenotypically active concentration": 3}
{"smiles": "CC[C@@H](C(=O)[C@@H](C)[C@@H](O)[C@H](C)[C@@H]1O[C@@H]([C@@H](CC)C(=O)O)CC[C@@H]1C)[C@H]1O[C@]2(C=C[C@@H](O)[C@]3(CC[C@@](C)([C@H]4CC[C@](O)(CC)[C@H](C)O4)O3)O2)[C@H](C)C[C@@H]1C", "note": "[Salinomycin Sodium]", "lowest phenotypically active concentration": "≤ 0.3"}
{"smiles": "CN1C[C@H](C(=O)N[C@]2(C)O[C@@]3(O)[C@@H]4CCCN4C(=O)[C@H](Cc4ccccc4)N3C2=O)C=C2c3cccc4[nH]cc(c34)C[C@H]21", "note": "[ergotamine]", "lowest phenotypically active concentration": 3}
{"smiles": "N#CC(C#N)=NNc1ccc(OC(F)(F)F)cc1", "lowest phenotypically active concentration": 9}
{"smiles": "COC1=CC(C)=C[C@@H](C)[C@@H](O)[C@@H](C)CC(C)=CC=C[C@H](OC)[C@@H]([C@@H](C)[C@@H](O)[C@H](C)[C@@]2(O)C[C@@H](O)[C@H](C)[C@@H](C(C)C)O2)OC1=O", "note": "[Bafilomycin A1]", "lowest phenotypically active concentration": 3}
{"smiles": "COc1cc([C@@H]2c3cc4c(cc3[C@H](O)[C@H]3COC(=O)[C@H]23)OCO4)cc(OC)c1OC", "note": "[Podophyllotoxin]", "lowest phenotypically active concentration": "≤ 0.3"}
{"tested_on": "A549-TUBA1B-RELA", "assay": "lowest phenotypically active concentration; higher = less potent", "conditions": "treatment time: 24 h", "method_in_brief": "as §1", "units": {"lowest phenotypically active concentration": "µM"}}
{"smiles": "CC[C@H]1CN2CC[C@H]1C[C@@H]2[C@@H](O)c1ccnc2ccc(OC)cc12", "note": "[Hydroquinidine HCl]", "lowest phenotypically active concentration": 9}
{"smiles": "COc1cc2c(c(OC)c1OC)-c1ccc(O)c(=O)cc1[C@@H](N)CC2", "note": "[Trimethylcolchicinic acid]", "lowest phenotypically active concentration": 9}
{"smiles": "C[C@@]1(CO)[C@H](O)CC[C@@]2(C)[C@H]1CC[C@H]1C[C@@H]3C[C@@]12CC[C@]3(O)CO", "note": "[Aphidicolin]", "lowest phenotypically active concentration": "≤ 0.3"}
{"smiles": "COC(=O)[C@@]1(O)C[C@H]2O[C@]1(C)n1c3ccccc3c3c4c(c5c6ccccc6n2c5c31)C(=O)NC4", "lowest phenotypically active concentration": "≤ 0.3"}
{"smiles": "COc1ccc(N(C(=O)Oc2c(C)cccc2C)c2ccnc(Nc3ccc(N4CCN(C)CC4)cc3)n2)c(OC)c1", "lowest phenotypically active concentration": 1}
{"smiles": "CC[C@@H]1C=CC=CC[C@H](C)[C@@H](O)[C@](C)(O)C(=O)[C@H](C)[C@@H](O)[C@H](C)C(=O)[C@H](C)[C@@H](O)[C@H](C)C=CC(=O)O[C@H]2[C@@H](C)[C@@H](CC1)O[C@@]1(CC[C@@H](C)[C@@H](C[C@H](C)O)O1)[C@@H]2C", "note": "[Oligomycin A]", "lowest phenotypically active concentration": "≤ 0.3"}
{"smiles": "CC(C)[C@@]1(NC(=O)[C@@H]2C[C@@H]3c4cccc5[nH]cc(c45)C[C@H]3N(C)C2)O[C@@]2(O)[C@@H]3CCCN3C(=O)[C@H](Cc3ccccc3)N2C1=O", "note": "[Dihydroergocristine mesylate]", "lowest phenotypically active concentration": 9}
{"smiles": "O=c1[nH]c2ccccc2n1C1CCN(CCCC(c2ccc(F)cc2)c2ccc(F)cc2)CC1", "note": "[pimozide]", "lowest phenotypically active concentration": 3}
{"smiles": "C[C@]12CC[C@H]3[C@@H](CC[C@]4(O)C[C@@H](O)CC[C@]34C=O)[C@@]1(O)CC[C@@H]2C1=CC(=O)OC1", "note": "[Strophanthidin]", "lowest phenotypically active concentration": "≤ 0.3"}
{"smiles": "C=C1[C@@H](O)C2C=CC[C@H](C)C(=O)[C@](C)(O)C=C[C@@H](OC(C)=O)[C@]23C(=O)N[C@H](Cc2ccccc2)[C@@H]3[C@@H]1C", "note": "(stereo partly drawn) [Cytochalasin D]", "lowest phenotypically active concentration": "≤ 0.3"}
{"smiles": "COc1ccc(C[C@H]2NC[C@H](O)[C@H]2OC(C)=O)cc1", "note": "[Anisomycin]", "lowest phenotypically active concentration": "≤ 0.3"}
{"smiles": "C[C@@H]1CC[C@H]2[C@@H](C)C(=O)O[C@@H]3O[C@@]4(C)CC[C@@H]1[C@]32OO4", "note": "[Artemisinin]", "lowest phenotypically active concentration": "≤ 0.3"}
{"smiles": "O=C1NC(=O)c2c1c1c3ccccc3n3c1c1c2c2ccccc2n1C1CCC3O1", "lowest phenotypically active concentration": "≤ 0.3"}
{"smiles": "Cc1sc2c(c1C)C(c1ccc(Cl)cc1)=N[C@@H](CC(=O)OC(C)(C)C)c1nnc(C)n1-2", "lowest phenotypically active concentration": "≤ 0.3"}
{"smiles": "CN1C[C@H](C(=O)N[C@]2(C)O[C@@]3(O)[C@@H]4CCCN4C(=O)[C@H](Cc4ccccc4)N3C2=O)C[C@@H]2c3cccc4[nH]cc(c34)C[C@H]21.CN1C[C@H](C(=O)N[C@]2(C)O[C@@]3(O)[C@@H]4CCCN4C(=O)[C@H](Cc4ccccc4)N3C2=O)C[C@@H]2c3cccc4[nH]cc(c34)C[C@H]21", "note": "[dihydroergotamine]", "lowest phenotypically active concentration": 9}
{"smiles": "COc1cc2c(c(OC)c1OC)-c1ccc(OC)c(=O)cc1[C@@H](NC(C)=O)CC2", "note": "[colchicine]", "lowest phenotypically active concentration": 9}
{"smiles": "N#CC(C#N)=NNc1cccc(Cl)c1", "lowest phenotypically active concentration": 9}
{"smiles": "CCN1CCN(C(=O)Cc2ccc(Nc3ncc(F)c(Nc4ccc(C(=O)Nc5ccccc5Cl)cc4)n3)cc2)CC1", "lowest phenotypically active concentration": 1}
{"smiles": "O=C(NCCN1CCC2(CC1)C(=O)NCN2c1cccc(F)c1)c1ccc(F)c(F)c1", "note": "[ML 298 hydrochloride]", "lowest phenotypically active concentration": 3}
{"smiles": "CCn1cnc2c(Nc3cccc(Cl)c3)nc(N[C@H]3CCCC[C@H]3N)nc21", "lowest phenotypically active concentration": 1}
{"smiles": "O=C(Nc1ccncc1)C(=O)c1cn(Cc2ccc(Cl)cc2)c2ccccc12", "note": "[Indibulin]", "lowest phenotypically active concentration": "≤ 0.3"}
{"smiles": "CC[C@@H](C(=O)[C@@H](C)[C@@H](O)[C@H](C)[C@@H]1O[C@@H]([C@@H](CC)C(=O)O)CC[C@@H]1C)[C@H]1O[C@]2(C=C[C@@H](O)[C@]3(CC[C@@](C)([C@H]4CC[C@](O)(CC)[C@H](C)O4)O3)O2)[C@H](C)C[C@@H]1C", "note": "[Salinomycin Sodium]", "lowest phenotypically active concentration": "≤ 0.3"}
{"smiles": "CN1C[C@H](C(=O)N[C@]2(C)O[C@@]3(O)[C@@H]4CCCN4C(=O)[C@H](Cc4ccccc4)N3C2=O)C=C2c3cccc4[nH]cc(c34)C[C@H]21", "note": "[ergotamine]", "lowest phenotypically active concentration": 3}
{"smiles": "N#CC(C#N)=NNc1ccc(OC(F)(F)F)cc1", "lowest phenotypically active concentration": 3}
{"smiles": "COC1=CC(C)=C[C@@H](C)[C@@H](O)[C@@H](C)CC(C)=CC=C[C@H](OC)[C@@H]([C@@H](C)[C@@H](O)[C@H](C)[C@@]2(O)C[C@@H](O)[C@H](C)[C@@H](C(C)C)O2)OC1=O", "note": "[Bafilomycin A1]", "lowest phenotypically active concentration": "≤ 0.3"}
{"smiles": "COc1cc([C@@H]2c3cc4c(cc3[C@H](O)[C@H]3COC(=O)[C@H]23)OCO4)cc(OC)c1OC", "note": "[Podophyllotoxin]", "lowest phenotypically active concentration": "≤ 0.3"}
{"smiles": "CC[C@]12C=CCN3CC[C@]4(C(=C(C(=O)OC)C1)Nc1ccccc14)[C@@H]32", "note": "[Tabersonine dichlorhydrate]", "lowest phenotypically active concentration": 9}
